Data reported in PubChem BioAssay AID602412 (Johns Hopkins Ion Channel Center, 2012).
The other results are listed elsewhere or left out. Activity calls are given as the source filed them.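 The calls were made as follows: active = calcium signal rise, corrected for plate position, at least 3 library SD high, with starting brightness within 5 such deviations; inactive = the rest.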

Biological target: Mas-related G-protein coupled receptor member X1 (Homo sapiens) (UniProt Q96LB2)
Assay: MrgX1 receptor agonists, duplicate retest, confirmation, HEK293 cells, Fluo-4 calcium flux (AID 602412)
Details: MrgX1-HEK293, Fluo-4 calcium fluorescence, FDSS; at 10 µM; stronger effect = higher value

Mas-related G-protein coupled receptor member X1 (Homo sapiens), sequence (Q96LB2 whole entry, looked up): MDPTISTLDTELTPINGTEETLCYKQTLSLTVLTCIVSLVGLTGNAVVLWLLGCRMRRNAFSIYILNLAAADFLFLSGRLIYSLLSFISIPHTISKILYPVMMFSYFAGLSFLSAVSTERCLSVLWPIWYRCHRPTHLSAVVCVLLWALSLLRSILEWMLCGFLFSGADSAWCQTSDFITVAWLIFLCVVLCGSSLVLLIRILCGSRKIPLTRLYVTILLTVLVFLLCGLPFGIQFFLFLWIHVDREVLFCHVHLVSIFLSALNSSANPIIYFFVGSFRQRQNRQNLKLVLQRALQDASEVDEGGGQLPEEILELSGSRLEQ

CCCCC(=O)N/N=C/c1c(O)n(CC)c(=S)n(CC)c1=O
activation: 372% (active)
